From PubChem BioAssay
This is a sample that favours compounds with a hit; in the whole collection about 27% have one here.
CYP2C19 activ = human CYP2C19 activators, primary screen, biochemical, luminescence; Cytochrome P450 2C19 (Homo sapiens), P33261; recombinant CYP2C19, luciferin-H EGE luminescence; active compounds read high; 0 = fully inhibited enzyme, 1 = untreated enzyme; activation factor at 5 µM; 96,000 tested, under 10 active;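 active = activation factor of at least 2 at 5 µM in the primary screen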;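 note: 0 = wells with 2.5 mM tranylcypromine and 1 = vehicle-only wells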
CYP2C19 inh = blockers of cytochrome P450 2C19 activity – biochemical, luminescence, ADME assay, primary screen; P33261; CYP2C19 Supersomes, luciferin-H EGE luminescence, 30 min; inhibition, % at 5 µM; actives 21% (n = 96,000); AID 778, 2007;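 active = CYP2C19 inhibition above a set limit at 5 µM in the primary screen, cut at about 50% in these data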;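 note: plate controls were negative control wells for no effect and 2.5 mM tranylcypromine positive control for full effect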
Cav32 inh = Cav3.2 calcium influx blockers – cell-based, Fluo-4 calcium fluorescence, FDSS, MLSMR library, primary screen; Voltage-dependent T-type calcium channel subunit alpha-1H (Homo sapiens), O95180; Cav3.2-expressing cells; active compounds read low; B-score at 10 µM; actives 4% (n = 100,000);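 active = single-dose well whose peak fluorescence ratio is a statistical outlier from its plate by either plate-standardised score or position-corrected B-score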
CYP2C9 activ = human CYP2C9 activators, primary screen, biochemical, luminescence; Cytochrome P450 2C9 (Homo sapiens), P11712; recombinant CYP2C9, luciferin-H conversion; active compounds read high; factor 1 = untreated enzyme, 0 = blocked; activation factor at 5 µM; actives 1.4% (n = 96,000); AID 1024, 2008;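 active = activation factor of 2 or more for CYP2C9 at a 5 µM dose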;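 note: 0 = sulfaphenazole-blocked wells and 1 = vehicle-only wells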
CYP2C9 inh = blockers of cytochrome P450 2C9 activity – biochemical, luminescence, ADME assay, primary screen; actives 20% (n = 96,000); inhibition, % at 5 µM; AID 777, 2007; CYP2C9 Supersomes, luciferin-H conversion;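 active = blocking of liver enzyme CYP2C9 beyond about 50% at 5 µM, limit read from the data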
* marks the source's active call; other numbers are inactive results.

CCOC(=O)c1sc(N)c(C#N)c1COC(=O)CNC(=O)c1cc(OC)c(OC)c(OC)c1 was read as CYP2C19 activ 0.5, CYP2C19 inh 53.0*, CYP2C9 activ 0.4 and CYP2C9 inh 63.6*.
`CCOc1c(Cl)cc(C2NC(=O)NC(C)=C2C(=O)NCc2ccccc2)cc1OC` (stereo not given) gave CYP2C19 activ 1, CYP2C19 inh 4.7, Cav32 inh 0.155, CYP2C9 activ 0.8 and CYP2C9 inh 19.0.
`Cc1c(CCOC(=O)CC23CC4CC(CC(C4)C2)C3)sc[n+]1Cc1ccccc1` gave CYP2C19 activ 1, CYP2C19 inh -4.2, Cav32 inh 0.759, CYP2C9 activ 1.2 and CYP2C9 inh -20.4.
`NC(=O)C1=C[C@H](c2ccc(C(F)(F)F)cc2)C[C@H](OCc2ccc(CO)cc2)O1` gave Cav32 inh -1.57.
`Cc1nc(NC(=O)c2ccccc2)sc1-c1csc(NCc2ccccc2)n1` gave CYP2C19 activ 0.5, CYP2C19 inh 51.1*, Cav32 inh -0.647, CYP2C9 activ 0.3 and CYP2C9 inh 65.6*.
`O=C(OCc1nnc(-c2ccccc2)o1)C1=COCCO1` gave CYP2C19 activ 0.5, CYP2C19 inh 50.7*, Cav32 inh 0.0672, CYP2C9 activ 1 and CYP2C9 inh -0.7.
`Cc1ccc(NC(=O)Cn2nc(C(F)(F)F)c3c2CCC3)cc1` gave CYP2C19 activ 0.5, CYP2C19 inh 50.3*, Cav32 inh -2.34, CYP2C9 activ 0.9 and CYP2C9 inh 6.5.
For COc1ccc(CC(=O)OCc2cc3cccc(C)c3[nH]c2=O)cc1 the results were CYP2C19 activ 1, CYP2C19 inh -0.9, Cav32 inh -0.579, CYP2C9 activ 1 and CYP2C9 inh 1.1.
For Cn1c(NCc2ccccc2)nc2c1c(=O)n(Cc1ccccc1)c(=O)n2C the results were CYP2C19 activ 0.6, CYP2C19 inh 40.7, CYP2C9 activ 0.7 and CYP2C9 inh 33.3.
For COCCn1nnnc1CN1CCN(c2cccc(C(F)(F)F)c2)CC1 the results were CYP2C19 activ 0.2, CYP2C19 inh 78.0*, Cav32 inh 0.258, CYP2C9 activ 0.5 and CYP2C9 inh 46.5.
CC(C(=O)NCc1cccs1)n1cccc1 (stereo not given) was read as CYP2C19 activ 0.8, CYP2C19 inh 17.5, Cav32 inh 0.166, CYP2C9 activ 1 and CYP2C9 inh 0.4.
O=C(NCc1ccccc1)N1CCN(c2ccc(Cl)c(Cl)c2)CC1 was read as CYP2C19 activ 1, CYP2C19 inh -2.6, Cav32 inh -5.21*, CYP2C9 activ 0.8 and CYP2C9 inh 22.0.
Screening N#Cc1c(N2CCOCC2)nc(-c2ccco2)c2c1CCCC2 returned CYP2C19 activ 0.8, CYP2C19 inh 21.2, Cav32 inh -1.34, CYP2C9 activ 0.3 and CYP2C9 inh 67.0*.
For c1cncc(C2Nc3ccccc3-c3nc4ccccc4n32)c1 (stereo not given) the results were CYP2C19 activ 0.6, CYP2C19 inh 37.2, Cav32 inh 1.63, CYP2C9 activ 0.4 and CYP2C9 inh 57.1*.
For CCCCCCn1c(N2CCN(c3ccccc3)CC2)nc2c1c(=O)[nH]c(=O)n2C the results were Cav32 inh -5.71*.
For O=C(CN1CCN(Cc2ccc(F)cc2Cl)C1=O)NCCc1ccccc1 the results were CYP2C19 activ 0.5, CYP2C19 inh 54.5*, Cav32 inh -0.00835, CYP2C9 activ 0.4 and CYP2C9 inh 57.7*.
`CCOc1ccc(-c2nc(C#N)c(N3CCOCC3)o2)cc1` gave CYP2C19 activ 0.7, CYP2C19 inh 30.1, CYP2C9 activ 0.7 and CYP2C9 inh 34.1.
Screening COc1ccc(OCc2cccc(C(=O)O)c2)cc1 returned CYP2C19 activ 0, CYP2C19 inh 98.5*, Cav32 inh 0.0021, CYP2C9 activ 0 and CYP2C9 inh 97.1*.
For C/C=C/c1ccc(OCCn2cncn2)c(OC)c1 the results were CYP2C19 activ 0.4, CYP2C19 inh 64.9*, Cav32 inh 0.392, CYP2C9 activ 0.6 and CYP2C9 inh 40.3.
Screening Cc1ccccc1NS(=O)(=O)c1cc(C(=O)NCCC2=CCCCC2)ccc1C returned CYP2C19 activ 1.1, CYP2C19 inh -7.9, Cav32 inh -3.41*, CYP2C9 activ 0.9 and CYP2C9 inh 11.5.
Screening c1ccc(-c2ccccc2-c2nc(-c3cccnc3)no2)cc1 returned CYP2C19 activ 0.3, CYP2C19 inh 72.9*, Cav32 inh -4.95*, CYP2C9 activ 0 and CYP2C9 inh 95.9*.
`CC1=C(C#N)C2C(/C1=N/O)C2(C)C` (stereo not given) gave CYP2C19 activ 0.8, CYP2C19 inh 23.8, Cav32 inh 0.0142, CYP2C9 activ 0.8 and CYP2C9 inh 20.2.
CCCCC1CCC(C(=O)NCc2ccc3c(c2)OCO3)CC1 (stereo not given) was read as CYP2C19 activ 0.9, CYP2C19 inh 12.0, Cav32 inh 2.22, CYP2C9 activ 0.6 and CYP2C9 inh 39.3.
For Cc1cccc(Oc2ncc(-c3ccc(Cl)cc3)cn2)c1 the results were CYP2C19 activ 1, CYP2C19 inh -1.5, CYP2C9 activ 1.2 and CYP2C9 inh -16.1.
COC(=O)c1ccc2ccn(CC(=O)NC3CCCCC3)c2c1 was read as CYP2C19 activ 0.7, CYP2C19 inh 25.5, Cav32 inh 0.697, CYP2C9 activ 0.6 and CYP2C9 inh 44.2.
`O=C(Nc1cccnc1)Nc1ccc(F)c(Cl)c1` gave CYP2C19 activ 0.2, CYP2C19 inh 85.0*, Cav32 inh -0.88, CYP2C9 activ 0.2 and CYP2C9 inh 75.9*.
`Cc1ccc(Sc2ncccc2COC(=O)Nc2c(C)cccc2C)cc1` gave CYP2C19 activ 0.8, CYP2C19 inh 20.5, Cav32 inh -5.53*, CYP2C9 activ 0.7 and CYP2C9 inh 27.0.
Screening COc1ccc(-c2ncncc2-c2csc(C)n2)c(O)c1OC returned CYP2C19 activ 0.4, CYP2C19 inh 63.2*, Cav32 inh 1.6, CYP2C9 activ 0.5 and CYP2C9 inh 51.5*.
For Cc1nc(N)c(C#N)c(-c2cccnc2)c1C the results were CYP2C19 activ 1, CYP2C19 inh 3.3, Cav32 inh 1.07, CYP2C9 activ 2* and CYP2C9 inh -96.3.
For NC(=O)c1ccccc1NC(=O)/C=C/c1cccc(Cl)c1 the results were CYP2C19 activ 0.9, CYP2C19 inh 12.7, Cav32 inh -1.37, CYP2C9 activ 1.7 and CYP2C9 inh -71.9.
COc1cc(CCC(=O)OCc2nnc(-c3ccccc3)o2)cc(OC)c1OC was read as CYP2C19 activ 0.4, CYP2C19 inh 63.6*, Cav32 inh -0.000594, CYP2C9 activ 0.2 and CYP2C9 inh 81.6*.
